# Reference: PubChem BioAssay (NCI)
# “And” between values parts separate entries of the source, which are not always exact repeats. Equal values may be shown once. Compounds without any hit were thinned out: in the full panel of roughly 83,000, 20% have a hit.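 Plates (96-well) were seeded with cells, treated with compound at one concentration, and incubated for 48 hours before percent growth was determined.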 Unmarked numbers belong to inactive results. The source made the active and inactive calls. The calls were made as follows: active = growth percent below 10; inactive = the rest.
# Test system: HL-60(TB) leukemia
# Assay: NCI-60 one-dose screen, 48 h (100 = growth as untreated, 0 = no growth, -100 = all killed)
# Conditions: 10 µM unless noted
row,SMILES,growth
1,CN(C)c1ccc(/C=C\C(=O)c2ccccc2)cc1,76.6% and 81.7% and 75.5%
2,Cc1cc(O)c2c(c1)C(=O)c1cc(O)cc(O)c1C2=O,121% and 83.6%
3,ClCCn1cnc2c(SCc3ccccc3Cl)ncnc21,8.38% (active)
4,O=C(Nc1ccc(N2CCNCC2)cc1)c1[nH]ncc1Nc1cc(C2CC2)ncn1,67.9%
5,Cc1[nH]nc2c(=S)[nH]c(=O)[nH]c12,89.2%
6,C/C=C/C(=O)OCCCCCCCCCCCC,85.2%
7,O=c1[nH]ncc(Br)c1Br,65.5%
8,O=C(O)CNC1=C(Cl)C(=O)c2ccccc2C1=O,122%
9,CCCCCCCCCCCC[n+]1ccc(C(N)=O)cc1,-26.3% (active)
10,Cc1nc2ccccc2c2nnc(SCC(=O)N(Cc3ccccc3)c3ccccc3)n12,105%
11,COc1cc(N=C2C(=O)N(Cc3ccccc3)c3ccccc32)cc(OC)c1OC,69.9%
12,Cc1ccc(Nc2ccc(Nc3ccc(C)cc3S(=O)(=O)O)c3c2C(=O)c2ccccc2C3=O)c(S(=O)(=O)O)c1,99.4%
13,CO[C@]12C=C/C(=C(/C(=O)OCc3cccnc3)C(=O)CCCCCCCC[C@@]3(OC)C=C/C(=C(/C(=O)OCc4cccnc4)C(=O)CCCCCCCC1)O3)O2,-20.2% (active)
14,COc1ccccc1-n1cnc(N)c1C(=O)c1cc(OC)c(OC)c(OC)c1,10.9%
15,Nc1nonc1-c1nc2ccccc2n1Cc1ccc(F)cc1,21.5%
16,CN1CCN(CCCN2c3ccccc3Sc3ccc(Cl)cc32)CC1,98.9% and 50.7%
17,COc1ccc(Cn2c(Br)c3c(c2Br)-c2nc(NC(=O)c4ccc(OC)cc4)sc2CC3)cc1,75.9%
18,CCCCCCN1C(=O)C2=C(c3ccc(Cl)cc3)Nc3c(c(C)nn3-c3ccccc3)C2c2ccccc21 (centres undefined),102%
19,CC(=O)c1cc2c(N)c(C(=O)Nc3ccccc3)sc2nc1C,55.6%
20,Cc1ccc(-c2nc3ccccn3c2/C=C2/C(=O)Nc3cc(Cl)ccc32)cc1,50.3%

row,SMILES,growth
1,CN1C=CN(Cc2ccc(-c3ccccn3)nc2)[CH-]1.CN1C=CN(Cc2ccc(-c3ccccn3)nc2)[CH-]1.[Au+3],-9.42% (active)
2,Nc1ccccc1Nc1ccccc1,23.5% and 11.2%
3,CCCCCCNC(=O)Oc1ccc(/C(=C(/CC)Cc2ccccc2)c2ccc(OCCN(CC)CC)cc2)cc1,55.2%
4,Cc1[nH]c(=O)[nH]c(=O)c1CCSSCCc1c(C)[nH]c(=O)[nH]c1=O,99.5%
5,Cc1cc(S(=O)(=O)/N=C(\N)n2nc(C)c(C)c2C)c(SCc2ccccc2)cc1Cl,81.9%
6,COC[C@@H](C)n1c(C2CCOCC2)nc2c1C1C=C(OC)C(c3c(C)noc3C)=CC1N=C2 (some centres undefined),11.8%
7,CC(=O)/C(=C/c1ccc(-c2ccccc2)cc1)C(=O)c1ccccc1,56.3%
8,CCCc1c(C)c2sc(=O)[nH]c2[nH]c1=O,101%
9,O=C(N[C@@H]1CCCc2ccccc21)[C@H](CCC(=O)N1CCN(C2CCCCC2)CC1)N1C(=O)[C@@H](N2C(=O)OC[C@@H]2c2ccccc2)[C@H]1/C=C/c1ccccc1,-8.1% (active)
10,COC(=O)/C(CCC=C(C)C)=C1\[C@@H](OC(C)=O)C[C@@]2(C)[C@H]1C[C@@H](O)[C@H]1[C@@]3(C)CC[C@H](NCCN)[C@@H](C)[C@@H]3CC[C@@]12C,-47.4% (active)
11,CNS(=O)(=O)Oc1ccc(-c2ccc3occc3c2)cc1,100%
12,C=C(C)[C@@H]1CC[C@]2(C(N)=O)CC[C@]3(C)[C@H](CC[C@@H]4[C@@]5(C)CCCNC(C)(C)[C@@H]5CC[C@]43C)[C@@H]12,61.1%
13,O/N=C(/c1ccccc1)c1ccc2c3c(cccc13)CC2,86.9% and 101%
14,Fc1ccc2[nH]cc(-c3nonc3-c3c[nH]c4ccc(Br)cc34)c2c1,34.5%
15,O=C(Nc1ccc(OS(=O)(=O)c2ccccc2)cc1)C12CC3CC(CC(C3)C1)C2,37.3%
16,Cc1nc2n(c(=O)c1CCN1CCC(c3noc4cc(F)ccc34)CC1)CCC[C@@H]2O,89.7%
17,O=C(Nc1ccc(-n2cc(-c3ccncc3)c(-c3ccc(Cl)c(O)c3)n2)cc1)c1cc(C(F)(F)F)cc(C(F)(F)F)c1,52.6%
18,NC1=NN(c2ccccc2)C(=O)/C1=C/c1ccc(Cl)cc1,104%
19,Cn1cnc2c(N3CCN(C(=O)OCc4ccc5c(Cl)cc(Cl)c(O)c5n4)CC3)nc(Cl)nc21,66%
